Assay outcomes from PubChem.
In the library only some 6.9% were active in any assay of this set; here they are far more common.
Giardia killer – Giardia lamblia killing; Giardia lamblia trophozoite viability; activity change, % at 7.66 µM, hits read low; 0.15% of 340,000 active; in the data active = activity change below about -80%; inconclusive = between about -30% and that limit;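 also: parasites exposed to compound for two days anaerobically before the ATP read; % is scaled to controls: 0 for no effect and ±100 for the full control effect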
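Luminescent ATP signal served as the viability read-out, measured 15-30 min after adding ATP detection reagent to trophozoites that had been incubated with compounds for 48 hrs at 37 deg C anaerobically at 100 cells/well.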
ASM inhibitor – inhibitors of human secretory acid sphingomyelinase. P17405. placental ASM, HMU-PC fluorogenic substrate, 60 min. Potency, µM (top dose mostly 57.5 µM), for the others: at the top dose activity change, negative = inhibition, hits mostly inhibitors. 0.006% of 340,000 active. AID 504937; also: potency is read from the fitted curve at half-maximal effect
Target sequence (P17405 47-631 limits assumed): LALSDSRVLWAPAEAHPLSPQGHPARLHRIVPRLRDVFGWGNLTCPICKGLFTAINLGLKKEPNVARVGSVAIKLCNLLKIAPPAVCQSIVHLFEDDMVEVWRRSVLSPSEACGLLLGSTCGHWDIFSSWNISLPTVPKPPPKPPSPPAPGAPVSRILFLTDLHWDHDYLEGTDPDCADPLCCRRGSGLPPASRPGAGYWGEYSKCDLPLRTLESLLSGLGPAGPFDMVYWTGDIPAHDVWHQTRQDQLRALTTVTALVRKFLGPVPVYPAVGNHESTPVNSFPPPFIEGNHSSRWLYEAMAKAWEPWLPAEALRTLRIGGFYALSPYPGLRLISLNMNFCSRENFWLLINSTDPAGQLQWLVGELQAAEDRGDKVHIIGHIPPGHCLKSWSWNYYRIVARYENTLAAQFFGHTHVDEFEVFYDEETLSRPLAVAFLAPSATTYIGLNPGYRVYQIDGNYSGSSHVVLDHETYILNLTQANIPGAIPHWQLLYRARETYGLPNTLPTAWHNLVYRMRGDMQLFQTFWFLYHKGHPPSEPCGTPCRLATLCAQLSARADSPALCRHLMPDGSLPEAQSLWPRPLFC
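Human placenta-derived ASM enzyme was preincubated with compound for 10 minutes at room temperature, then given fluorogenic substrate HMU-PC0 (9 uM final) for 60 minutes at 37 °C; a pH 10 stop preceded fluorescence reading at Ex 386/Em 447 nm.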
MCF10A rerep – DNA re-replication induction in MCF 10a cells. 2.9% of 350,000 active. Potency, µM (highest dose often 46.1 µM), for inactives: top-dose activity, positive = re-replication, usual class: activators. MCF 10A DNA re-replication, Hoechst nuclear intensity, 48 h. AID 624296; also: potency is read from the fitted curve at half-maximal effect; % of control where 0% means no effect; nearly all actives have a fitted effect of over 50% in size
KB-V1 MDR tox – kills drug-selected multidrug resistant KB-V1 cells; KB-V1 MDR cells viability, CellTiter-Glo, 72 h; AID 1347076; 3.4% of 400,000 active; Potency, µM (series often up to 46.1 µM), actives largely listed as cytotoxic; also: potency is read from the fitted curve at half-maximal effect; % is scaled to controls: 0 for no effect and ±100 for the full control effect; nearly all actives have a fitted effect of over 60% in size
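qHTS viability screen in drug-selected KB-V1 MDR cells: 72 h compound treatment at 37 degrees C, ATP luminescence end point.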
SW480 rerep – induces DNA re-replication in SW480 colon adenocarcinoma cells. 1.8% of 340,000 active. AID 624297. SW480 DNA re-replication, Hoechst DNA content imaging, 48 h. Potency, µM (series often up to 46.1 µM), for the others: top-dose re-replication activation, hits mostly activators; also: potency is read from the fitted curve at half-maximal effect; % of control where 0% means no effect; nearly all actives have a fitted effect of over 55% in size
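SW480 cells exposed to compounds for 48 hr at 37 C, 5% CO2, then Hoechst-stained 40 min. Nuclear DNA content imaged by fluorescence scanning (405 nm excitation, 500-530 nm emission); re-replication scored as increased high-intensity nuclei.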
KB-3-1 cytotox – KB-3-1 parental cell cytotoxicity; KB-3-1 viability, CellTiter-Glo ATP luminescence, 72 h; Potency, µM (titrated, usually from 46.1 µM), actives largely listed as cytotoxic; 1.4% of 400,000 active; AID 1347075; also: potency is read from the fitted curve at half-maximal effect; % is scaled to controls: 0 for no effect and ±100 for the full control effect; nearly all actives have a fitted effect of over 60% in size
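Screening of KB-3-1 cells (DMEM, 10% FBS, phenol-red free) ran from lowest to highest compound concentration; after 72 h at 37 °C viability was read luminescently and curves fitted.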
Starred values were filed as active, the others as inactive; i = inactive; ? = inconclusive; . = no result given; ! = not active in a repeat; [ ] = remark or other dose. Unless noted, calls follow the shape of the dose curve; as a rule, active = well fitted curve in the direction sought with a large enough effect; inconclusive = small, poorly fitted or top-dose-only effect, or another doubt; inactive = no such curve, though single readings can be large; an effect the other way counts as inactive or inconclusive.

SMILES	Giardia killer	ASM inhibitor	MCF10A rerep	KB-V1 MDR tox	SW480 rerep	KB-3-1 cytotox
C/C=C1\COC(C(=O)NCCN2CCOCC2)(C(F)(F)F)C=C1C=C(C)C (configuration not stated)	17.0	.	.	.	.	.
CCCCOc1ccc(C(=O)NCC2(c3ccccc3)CCOCC2)cc1	-6.6	-6.9%	27.6%	i	18.4%	i
O=C(NCCc1ccccn1)c1cc(-c2ccc(Cl)c(Cl)c2Cl)nc2ccccc12	?	-6.2%	8.0%	5.8µM*	-2.2%	?
Cc1ccc2onc(CC(=O)N(C)c3ccccc3)c2c1	.	.	.	i	.	i
COc1ccc(OC)c(NS(=O)(=O)c2ccc(Cl)s2)c1	3.1	0.4%	?	16.4µM*	?	?
FC(F)(F)c1cc(CCN2CCNC[C@H]2Cc2cccc3ccccc23)cc(C(F)(F)F)c1	-11.4	-16.9%	16.4µM*	i	?	i
COC(=O)C1=C(c2ccccc2)c2ccccc2S(=O)(=O)N1CC(=O)Nc1ccc(F)c(F)c1	.	.	.	i	.	i
CCc1nnc(NC(=O)C2Cc3ccccc3CN2S(=O)(=O)CC)s1 (configuration not stated)	-0.3	-3.1%	4.5%	i	0.8%	i
COc1ccc(-c2cc(C(=O)N3CCN(c4ccccc4)CC3)no2)cc1	8.7	-10.0%	?	20.6µM*!	-6.0%	?
Cn1nnnc1Sc1ncnc2scc(-c3ccccc3C(F)(F)F)c12	0.8	-1.7%	79.4%	?	?	16.4µM*
Cc1ccnc(NC(=S)N2CCN(c3ccc(Br)cc3)CC2)c1	.	.	.	i	.	i
CCOC(=O)N1CCC(n2c(SCC(=O)NCc3ccccc3)nc3ccccc3c2=O)CC1	11.8	-3.0%	-0.1%	i	4.4%	i
O=C(N/N=C\C=C\c1ccco1)c1cc(-c2ccc3ccccc3c2)n[nH]1	-1.1	-14.0%	7.31µM*	i	17.1%	i
O=c1cnnc(N/N=C/c2ccc3c(c2)OCO3)[nH]1	-11.8	4.4%	-2.2%	7.31µM*	2.7%	?
O=C1C=CC(=C(c2ccc(O)cc2)c2ccc(O)cc2)C=C1	-12.0	-4.1%	6.51µM*	?	?	5.8µM*
O=C(/C=C\c1ccco1)Nc1cc([N+](=O)[O-])ccc1F	-29.2	1.6%	?	1.16µM*	0.581µM*	4.11µM*
CCOc1ccc2nc(N3CCCC(C(=O)NCCc4ccc(OCC)c(OCC)c4)C3)sc2c1 (configuration not stated)	.	.	.	i	.	i
CCN(CC)c1ccc(C(=O)N2CCC(c3c[nH]c4ccccc34)(c3c[nH]c4ccccc34)CC2)cc1	.	.	.	i	.	i
CC(C)c1ccc(CC(=O)N2CCC2(C)C(=O)Nc2cnc3ccccc3c2)cc1 (configuration not stated)	.	.	.	i	.	i
C[C@H](CO)N1C[C@H](C)[C@@H](CN(C)C(=O)Nc2ccc(F)cc2)Oc2ccc(NS(C)(=O)=O)cc2C1=O	-19.1	1.1%	1.4%	i	-70.9%	i
CC1(C)c2[nH]c3ccccc3c2C[C@@H]2C(=O)N(Cc3ccccc3Cl)C(=O)N21	2.4	6.8%	?	?	5.1%	i
CN(C)c1ccc(/C=C/c2ccnc3ccc(I)cc23)cc1	.	.	.	i	.	?
CCN1C(=O)/C(=C\c2ccncc2)SC1=Nc1ccc(C)c(C)c1	5.9	-23.8%	?	14.6µM*	-1.0%	?
COc1cc2c(Nc3ccc(Br)cc3F)ncnc2cc1OCC1CCN(C)CC1	.	.	26.6µM*	.	?	.
O=C(O)c1cn(-c2ccccc2)nc1-c1ccc(F)cc1	20.7	1.1%	13µM*	i	105.9%	i
CNc1cc(C(=O)O)nc2ccccc12	.	.	.	i	.	?
Cc1c(N/C(=N/S(=O)(=O)c2ccccc2)c2ccc(Cl)cc2)c(=O)n(-c2ccccc2)n1C	-13.5	2.7%	-6.2%	23.1µM*	-137.9%	i
Cc1cc(C(=O)C(C)OC(=O)c2ccc(NC(=O)CC#N)cc2)c(C)n1-c1ccc(OC(F)F)cc1 (configuration not stated)	5.2	-2.8%	6.4%	18.4µM*	22.5%	2.91µM*
